Compound activity from PubChem BioAssay.
Luc counter: blocks Kinase-Glo luciferase, a counter-screen artifact; Q27757; Kinase-Glo luciferase, ATP luminescence, 8 min; Potency, µM (doses to about 38.3 µM), usual class: inhibitors; actives 0.28% (n = 200,000); AID 1379; also: nearly all actives have a fitted effect of over 60% in size
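Substrate mix (final 50 mM imidazole pH 7.2, 50 mM KCl, 7 mM MgCl2, 10 uM ATP, 0.01% Tween 20, 0.05% BSA) plus pin-tool compound, then Kinase-Glo detection mix; 8 min ambient, luminescence read.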
NPC1 promoter act: activators of NPC1 promoter. AID 485313. actives 2.4% (n = 320,000). Potency, µM (doses to about 9.22 µM), usual class: activators. Huh7 NPC1 promoter luciferase reporter, 24 h; also: nearly all actives have a fitted effect of over 60% in size
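Stably transfected Huh7 (NPC1 promoter→luciferase), 1500 cells/well in Opti-MEM + 10% FBS, 2 h settle, then compound 24 h at 37 °C. Luminescence after 10 min with Amplite reagent.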
FLuc counter: inhibits or activates purified firefly luciferase, miR-21 counter-screen; P08659; purified FLuc, Km substrates, luminescence inhibition; Potency, µM (highest dose often 57.5 µM), hits mostly inhibitors; actives 6.9% (n = 360,000); also: nearly all actives have a fitted effect of over 55% in size
Target sequence (P08659 whole entry, looked up): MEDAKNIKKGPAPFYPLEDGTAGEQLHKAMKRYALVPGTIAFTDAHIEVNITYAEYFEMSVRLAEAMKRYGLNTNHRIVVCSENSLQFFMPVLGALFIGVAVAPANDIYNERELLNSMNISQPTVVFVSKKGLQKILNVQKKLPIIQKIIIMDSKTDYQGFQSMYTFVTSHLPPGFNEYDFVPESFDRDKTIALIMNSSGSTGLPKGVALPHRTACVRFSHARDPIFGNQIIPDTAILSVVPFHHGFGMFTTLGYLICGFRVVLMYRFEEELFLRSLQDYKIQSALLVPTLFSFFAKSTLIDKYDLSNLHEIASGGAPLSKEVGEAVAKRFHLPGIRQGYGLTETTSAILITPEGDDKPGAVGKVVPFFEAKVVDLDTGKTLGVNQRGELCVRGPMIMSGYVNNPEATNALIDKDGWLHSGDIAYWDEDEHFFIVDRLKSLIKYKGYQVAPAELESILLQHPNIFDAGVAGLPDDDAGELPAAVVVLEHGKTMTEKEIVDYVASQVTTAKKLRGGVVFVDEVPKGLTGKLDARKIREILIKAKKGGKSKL
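Biochemical qHTS of compounds, final roughly 60 µM downward over six points, against 10 nM purified firefly luciferase using Km concentrations of substrates (10 uM D-luciferin, 10 uM ATP) in Tris acetate pH 7.5 buffer; luminescence output.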
SMN2 splice enh: enhancers of SMN2 splice variant expression | HEK293 SMN2-luciferase splicing reporter, luminescence, 30-36 h | Potency, µM (highest dose often 46.1 µM), most hits filed as activators | actives 2.8% (n = 210,000) | AID 1458; also: nearly all actives have a fitted effect of over 55% in size
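HEK293 cells carry an SMN2 […]–luciferase reporter in which exon 7 inclusion puts luciferase in frame. Cells were plated 10-12 h before compound addition, then incubated 30-36 h at 37C. ONE-Glo luminescence was read; sodium butyrate at 4.5 mM final served as control.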
ELG1 genotoxic: induces genotoxicity in HEK293T cells with luciferase-tagged ELG1. HEK293T ELG1-luciferase reporter, luminescence, 16 h. Potency, µM (series often up to 46 µM), usual class: activators. actives 1.3% (n = 330,000); also: nearly all actives have a fitted effect of over 60% in size
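Cells (2,000/well) expressing the ELG1-luciferase fusion are dosed by pin tool and kept 16 hr at 37 °C, 5% CO2. Signal comes from ONE-Glo luciferase reagent after 30 min at room temperature.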
Rab9 promoter act: activators of Rab9 promoter. Huh7 Rab9 promoter-luciferase reporter, luminescence, 24 h. Potency, µM (highest dose often 9.22 µM), usual class: activators. actives 2.8% (n = 320,000); also: nearly all actives have a fitted effect of over 60% in size
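Stable Rab9-luc Huh7, 1500 cells/well, 2 h settle; cmpd in DMSO, 24 h, 37 °C/5% CO2; luciferase reagent 10 min RT; luminescence.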
A number is an active result; n = inactive; u = inconclusive; x = no result shown; [ ] = another dose, or the depositor's remark. Only some compounds are listed: those with a hit (about 7.3% of all), similar ones and a draw of the others. Calls follow the shape of the dose curve; as a rule, active = well fitted curve in the direction sought with a large enough effect; inconclusive = small, poorly fitted or top-dose-only effect, or another doubt; inactive = no such curve, though single readings can be large; an effect the other way counts as inactive or inconclusive.

SMILES | Luc counter | NPC1 promoter act | FLuc counter | SMN2 splice enh | ELG1 genotoxic | Rab9 promoter act
Cc1ccc2c(c1)c(=O)c(C(=O)c1ccccc1)cn2Cc1ccccc1F | x | x | n | n | x | x
COc1ccc(-c2cc3c(=O)n(CC(=O)NCc4ccc(Cl)cc4)ncn3n2)cc1 | x | n | n | x | u | n
O=C(Nc1ccc(-c2csc(Nc3ccccc3)n2)cc1)c1ccccc1 | x | n | 13µM | x | n | n
Cc1cccc(OCC(=O)Nc2ccc(OCc3cc(=O)n4cc(C)ccc4n3)cc2)c1 | x | x | n | x | x | x
COc1ccc(C(=O)Sc2ccc(C)cc2)cc1OC | n | n | 6.7µM | n | n | n
COc1ccccc1NC(=O)c1csc2c1CCC(C)C2 (stereo unspecified) | n | u | u | x | n | n
CCOc1ccc(C(=O)COC(=O)CC)cc1 | n | n | 5.4µM | n | n | n
Cc1ccc(-c2nnc(Nc3ccc(C(=O)N(C)C)cc3)c3ccccc23)cc1S(=O)(=O)NCC1CCCO1 (stereo unspecified) | n | n | 10.7µM | n | n | n
COc1cc(/C=C/C(=O)c2ccc(Cl)s2)cc(OC)c1O | n | n | u | n | n | n
CCCN1C(=O)/C(=C/c2ccc(N3CCCC3)c(C)c2)NC1=S | n | n | u | n | n | n
[O-][n+]1c(CN2CCCCC2)nc2cccc3c2c1-c1ccccc1-3 | n[7.66 µM] | x | x | n[9.22 µM] | x | x
O=C(O)c1cccc(-c2ccc(/C=N/NC(=O)C3COc4ccccc4O3)o2)c1 (stereo unspecified) | n | n | 23.9µM | n | n | n
CN1c2ccccc2-c2nc(SCC(=O)Nc3ccccc3)ncc2S1(=O)=O | x | x | n | x | x | x
Cc1ccc2nc(-c3ccncc3)[nH]c2c1 | x | 2.2µM | 8.5µM | x | 12µM | u
CCN(CC)c1ccc(/C=N/NC(=O)Cc2cccs2)c(O)c1 | n | n | u | n | u | n
O=C(Cc1ccc2c(c1)OCCO2)c1c(O)cc(O)cc1O | n | n | 27µM | n | n | u
COC(CNC(=O)c1ccc2c3c(onc13)-c1ccccc1C2=O)OC | x | u | 15.1µM | x | u | u
O=C(CSc1ncccc1-c1nc2ccccc2[nH]1)N1CCCCC1 | n | n | 17µM | n | n | n
CCN(C(=O)CCS(=O)(=O)c1cc2c(cc1Cl)NC(=O)CO2)c1ccccc1 | x | n | n | x | n | n
C=CCC1(CC=C)CCCN1C(=O)c1cc(COc2ccc(F)c(F)c2)on1 | x | n | n | x | n | n
N#CC1=C(N)Oc2c(ccc3ccccc23)C1c1cccs1 (stereo unspecified) | n | n | u | n | 18µM | n
CC(C)CCNC(=O)c1ccc2c(c1)N(Cc1ccccc1F)C(=O)c1ccccc1S2=O (stereo unspecified) | x | x | n | n | x | x
CCOC(=O)Cc1csc(NC(=S)NC(=O)c2ccccc2)n1 | n | n | u | n | n | n
COc1ccc(CCNc2cc(C)nc3c(-c4ccccc4OC)cnn23)cc1OC | x | n | n | x | n | n
N#C/C(=C\N1CCNC1=S)C(=O)c1ccc2ccccc2c1 | n[7.66 µM] | x | x | n[9.22 µM] | x | x
SMILES | Luc counter | NPC1 promoter act | FLuc counter | SMN2 splice enh | ELG1 genotoxic | Rab9 promoter act
Cc1onc(-c2ccc3c(c2)OCO3)c1-c1ccc2[nH]ccc2c1 | x | n | n | x | n | u
Cc1ccc(-c2cn3nc(-c4ccccc4)c(-c4ccccc4)nc3n2)cc1 | x | n | n | x | n | n
O=C(O)CCCC(=O)Nc1cccc(-c2nc3ccccc3[nH]2)c1 | n | n | 12µM | n | n | n
COc1cccc(NC(=O)Cn2c(=O)n(CC(=O)NCCc3ccccc3)c(=O)c3sccc32)c1 | x | x | n | n | x | x
Cc1cccc(NC(=O)C2CCCN(S(=O)(=O)c3c(C)noc3/C=C/N(C)C)C2)c1C (stereo unspecified) | x | x | n | n | x | x
Cc1ccc(NC(=O)C(=O)NCC2CCCO2)cc1 (stereo unspecified) | n | u | u | 14µM | u | 4µM
C/C(=N\N1C(=O)c2ccccc2NC1c1ccco1)c1ccccc1O (stereo unspecified) | n | u | u | 4µM | u | 0.35µM
CCOC(=O)N1CCC(NC(=O)c2ccc3c(c2)N(Cc2ccccc2)C(=O)c2ccccc2S3(=O)=O)CC1 | x | x | n | n | x | x
S=c1[nH]c2ccc3ccccc3c2[nH]1 | n | n | n | n | n | u
COc1ccc(NC(=O)Nc2ccccc2SC)cc1 | 10µM | u | 11µM | 13µM | u | u
CCc1ccc(NC(=O)C(=S)NC2CCCCC2)cc1 | x | 0.79µM | 3µM | x | 8.2µM | 0.63µM
CC(C)c1ccc(C2NC(=O)NC3=C2CCc2ccccc23)cc1 (stereo unspecified) | n | n | n | n | n | n
COc1cc2c(cc1OC)C(COc1ccc(F)cc1)N(C(=O)c1ccc(S(=O)(=O)N3CCCC3)cc1)CC2 (stereo unspecified) | x | x | n | x | x | x
CCOc1ccc(S(=O)(=O)Nc2cccc(-c3ccc(N4CCCCCC4)nn3)c2)cc1 | x | n | 8.49µM | x | u | n
COc1cccc(C(=O)O/N=C(\N)c2ccc([N+](=O)[O-])cc2)c1 | n | n | 2.39µM | n | n | n
CCCCOc1ccc(C2c3c(oc4ccccc4c3=O)C(=O)N2c2nc(C)c(C(=O)OCC)s2)cc1OC (stereo unspecified) | x | x | n | n | x | x
COc1ccc(-c2[nH]ncc2/C=N\NC(=O)c2cccs2)cc1OC | x | n | 19µM | x | n | n
Cc1cc(NC(=O)c2ccc(Cl)cc2)c(C)cc1O | n | n | 23.9µM | x | n | n
O=C(/C=C/c1ccccc1)/C=C/c1ccccc1 | n | n | 3.38µM | n | n | n
Cc1ccc(/C=C(\C#N)c2nc(-c3ccc(-c4ccccc4)cc3)cs2)cc1 | x | x | n | n | x | x
Cc1nc(-c2ccccc2)cn(O)c1=O | n | n | n | n | n | n
O=C(/C=C\c1ccc(-c2ccccc2)o1)c1ccccc1 | n | u | 6.01µM | u | u | u
COC(=O)c1c(-c2ccccc2)csc1NC1=NS(=O)(=O)c2ccccc21 | n | n | 0.6µM | 0.56µM | u | 2.5µM
CSC(=S)N/N=C/c1ccccc1 | n | n | 15µM | n | n | n
CCOc1cccc(/C=C/C(=O)O)c1 | n | n | n | n | n | n
SMILES | Luc counter | NPC1 promoter act | FLuc counter | SMN2 splice enh | ELG1 genotoxic | Rab9 promoter act
COc1cc(OC)c2c(-c3cccc(/C=C/c4ccc(F)cc4)c3)cc(=O)oc2c1 | n | x | x | x | u | x
O=C(N/N=C\c1ccncc1)c1ccc(Br)s1 | x | n | 15.1µM | x | n | n
COC(=O)c1ccccc1Oc1cnc2ccccc2n1 | x | n | n | x | n | n
CCN(CC)C(=O)Oc1ccc2c(=O)c(-c3ccc(OC)cc3)c(C)oc2c1 | n | n | u | n | n | n
CCOc1ccc(C(=O)NCC(=O)OCC(=O)Nc2cccc(S(=O)(=O)N3CCCC3)c2)cc1 | x | n | 4.26µM | x | n | n
COc1cccc(OC)c1C(=O)O/N=C(\N)c1ccncc1 | x | n | n | x | n | n
N#C/C(=C/c1cccs1)c1nc2ccccc2[nH]1 | n | u | u | u | u | 2.8µM
O=C(N/N=C/c1ccncc1)c1ccc(NC(=O)c2ccc(Cl)cc2)cc1 | n | n | n | n | u | n
